Test results taken from ChEMBL document CHEMBL3433997, “St. Jude Leishmania screening dataset” (2016).

What was measured:
Assay type in all cases: functional
[1] = molecular target: Solute carrier family 2, facilitated glucose transporter member 1 (Homo sapiens) (UniProt P11166); assay: ST_JUDE_LEISH: Cytotoxicity at 2uM final concentration against transgenic Leishmania Mexicana promastigotes LmGLUT1 that are glucose transport deficient and complemented with the human glucose transporter GLUT1. Activity is measured by DNA content using SYBR green in vitro
[2] = molecular target: Hexose transporter 1 (Plasmodium falciparum) (UniProt O97467); assay: ST_JUDE_LEISH: Cytotoxicity at 2uM final concentration against transgenic Leishmania Mexicana promastigotes LmPfHT that are glucose transport deficient and complemented with the Plasmodium falciparum hexose transporter. Activity is measured by DNA content using SYBR green in vitro
[3] = molecular target: Glucose transporter (Leishmania mexicana) (UniProt O61059); assay: ST_JUDE_LEISH: Cytotoxicity at 2uM final concentration against transgenic Leishmania Mexicana promastigotes LmGT2 that are glucose transport deficient and complemented with the L. Mexicana glucose transporter 2. Activity is measured by DNA content using SYBR green in vitro

Chain of Solute carrier family 2, facilitated glucose transporter member 1 (Homo sapiens) (P11166 whole entry): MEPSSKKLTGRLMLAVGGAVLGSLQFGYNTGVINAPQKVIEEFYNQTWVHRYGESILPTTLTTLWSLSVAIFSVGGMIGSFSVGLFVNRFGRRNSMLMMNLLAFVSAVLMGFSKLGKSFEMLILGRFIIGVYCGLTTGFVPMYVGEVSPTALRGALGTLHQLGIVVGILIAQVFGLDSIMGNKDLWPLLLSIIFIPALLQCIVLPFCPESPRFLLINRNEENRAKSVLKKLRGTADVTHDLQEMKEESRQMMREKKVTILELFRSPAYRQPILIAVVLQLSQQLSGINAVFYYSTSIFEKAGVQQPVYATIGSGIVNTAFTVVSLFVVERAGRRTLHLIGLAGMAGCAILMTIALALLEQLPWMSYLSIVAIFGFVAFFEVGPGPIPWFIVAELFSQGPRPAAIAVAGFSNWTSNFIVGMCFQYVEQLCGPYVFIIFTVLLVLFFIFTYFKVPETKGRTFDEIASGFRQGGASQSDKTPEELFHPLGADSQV

Row | Structure (SMILES) | inhibition [1] | inhibition [2] | inhibition [3]
1 | CC(C)(C)c1ccc(CNC(=O)COc2ccc(-c3nnc(-c4cccc([N+](=O)[O-])c4)o3)cc2[N+](=O)[O-])cc1 | -0.15% | -0.74% | -0.93%
2 | CC(NC(C)c1cccc(Cl)c1)C(=O)Nc1cc(C(F)(F)F)ccc1N1CCOCC1 (stereo unspecified) | 0.88% | 0.48% | -9.9%
3 | CC(=O)N(C)C1CCN(Cc2cccc(-c3ccc(-c4nc5cc(F)ccc5[nH]4)cc3)c2)C1 (stereo unspecified) | 3.46% | 2.4% | 3.15%
4 | COc1ccc(OC)c(NC(=O)c2c(-c3c(F)cccc3Cl)noc2C)c1 | 5.12% | 3.64% | 2.52%
5 | CN1CCN(CC(=O)Nc2ccc(-c3cccc(-c4nc5cc(C(F)(F)F)ccc5[nH]4)c3)cc2)CC1 | 0.66% | 1.68% | -1.43%
6 | COc1cc([N+](=O)[O-])ccc1NC(=O)c1cc(Cl)ccc1O | 7.76% | 6.83% | 7.02%
7 | CN(C)C(=O)O[C@@H]1CN[C@H](C#Cc2cc3ncnc(Nc4ccc5c(cnn5Cc5cccc(F)c5)c4)c3s2)C1 | 10.1% | 9.66% | 10.1%
8 | O=C(C=Cc1ccc(Cl)c(Cl)c1)NCCCCCN1CCC(CCCNC(=O)C2CC2c2ccccc2)CC1 (stereo unspecified) | 1.26% | 0.65% | 1.16%
9 | CC(C)Sc1ccc(Cl)cc1CON1C(=N)N=C(N)NC1(C)C | 2.72% | 2.18% | 0.87%
10 | Cc1[nH]c(C)c(-c2ccc(-c3ccc(Cl)cc3)cc2)c(=O)c1Cl | -0.9% | 0.3% | 1.13%
11 | Cc1cccc2nc(-c3ccc(-c4cccc(CN5CCCC(O)C5)c4)s3)[nH]c12 (stereo unspecified) | 3.6% | 4.83% | 2.93%
12 | CNCCNCc1cccc(-c2ccc(-c3nc4ccccc4[nH]3)s2)c1 | 1.51% | 1.53% | 5.06%
